Experimental data from PubChem BioAssay (EPA / NIEHS).
Active and inactive are the calls of the source. Rule for the calls: active = hit-call score of the fitted dose curve at least 0.9, where 1 is the maximum; inactive = score below 0.9.

Key:
[1] = read-out: TIMP metallopeptidase inhibitor 2 (TIMP2), TIMP2 (gene 7077); test: BSK_KF3CT_TIMP2: BioMAP Diversity Plus: KF3CT Assay for TIMP metallopeptidase inhibitor 2 (TIMP2) Biomarker Activity (AID 2283071); settings: primary human keratinocytes with fibroblasts; actives raise or lower the signal
Method in brief: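 Chemicals were dosed onto human skin primary co-cultures of keratinocytes and foreskin fibroblasts, and TIMP-2 was measured by ELISA after 24 hours. Activity in either direction was fitted relative to DMSO.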

[2] = read-out: Transforming growth factor beta 1 (TGFb1), TGFB1 (gene 7040); test: BSK_KF3CT_TGFb1: BioMAP Diversity Plus: KF3CT Assay for Transforming growth factor beta 1 (TGFb1) Biomarker Activity (AID 2283072); settings: primary human keratinocytes with fibroblasts; actives raise or lower the signal
Method in brief: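 KF3CT co-culture (keratinocytes + fibroblasts), 24 h exposure → TGF-b1 ELISA → bidirectional fit, DMSO = baseline. Parallel SRB total-protein staining (0.1% SRB, 10% TCA fixation, 560 nm) for cytotoxicity.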

[3] = read-out: C-C motif chemokine 2 (Homo sapiens) (UniProt P13500); test: BSK_KF3CT_MCP1: BioMAP Diversity Plus: KF3CT Assay for Monocyte Chemoattractant Protein 1 (MCP1/CCL2) Biomarker Activity (AID 2283073); settings: primary human keratinocytes with fibroblasts; actives raise or lower the signal
Method in brief: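 Human keratinocyte–foreskin fibroblast co-culture; MCP-1 measured by ELISA 24 h after dosing. Bidirectional fit vs DMSO; cytotoxicity tracked by SRB total protein in parallel cultures.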

[4] = read-out: Matrix Metallopeptidase 9 (MMP9), MMP9 (gene 4318); test: BSK_KF3CT_MMP9: BioMAP Diversity Plus: KF3CT Assay for Matrix Metallopeptidase 9 (MMP9) Biomarker Activity (AID 2283074); settings: primary human keratinocytes with fibroblasts; actives raise or lower the signal
Method in brief: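 Values come from bidirectional fitting relative to DMSO of MMP-9 levels, which were measured by ELISA. Measurements were taken 24 h after chemical dosing of a keratinocyte and foreskin fibroblast co-culture.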

[5] = read-out: urokinase plasminogen activator (uPA), PLAU (gene 5328); test: BSK_KF3CT_uPA: BioMAP Diversity Plus: KF3CT Assay for urokinase plasminogen activator (uPA) Biomarker Activity (AID 2283075); settings: primary human keratinocytes with fibroblasts; actives raise or lower the signal
Method in brief: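 Values derive from bidirectional fitting against DMSO controls. Keratinocyte/foreskin fibroblast co-cultures received chemical; 24 h later uPA was detected by ELISA, with SRB total-protein staining in parallel wells for overt cytotoxicity.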

CD40, CD40 (gene 958) [6] = test: BSK_LPS_CD40: BioMAP Diversity Plus: LPS Assay for CD40 Biomarker Activity (AID 2283076); settings: primary human HUVEC with PBMC; actives raise or lower the signal
Method in brief: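 HUVEC plus PBMC co-culture stimulated with LPS; CD40 quantified by ELISA 24 h after compound dosing. Fitting was bidirectional relative to DMSO. SRB staining of parallel cultures flagged overt cytotoxicity.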

[7] = read-out: E-selectin (Homo sapiens) (UniProt P16581); test: BSK_LPS_Eselectin: BioMAP Diversity Plus: LPS Assay for Eselectin Biomarker Activity (AID 2283077); settings: primary human HUVEC with PBMC; actives raise or lower the signal
Method in brief: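 Human umbilical vein endothelial cells co-cultured with PBMC under LPS stimulation; cell-surface E-selectin measured by ELISA 24 h after dosing. Change in either direction versus DMSO, with SRB total-protein staining in parallel cultures for cytotoxicity.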

[8] = read-out: Interleukin-8 (IL8), CXCL8 (gene 3576); test: BSK_LPS_IL8: BioMAP Diversity Plus: LPS Assay for Interleukin-8 (IL8) Biomarker Activity (AID 2283078); settings: primary human HUVEC with PBMC; actives raise or lower the signal
Method in brief: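 Human umbilical vein endothelial cells co-cultured with PBMC, LPS-stimulated, exposed to compound for 24 h. IL-8 quantified by ELISA; fitted in both directions against DMSO, with SRB total-protein staining of parallel cultures for cytotoxicity.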

[9] = BSK_LPS_SRB: Viability Assessment in the BioMAP Diversity Plus: LPS Assay (AID 2283079); settings: primary human HUVEC with PBMC;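 note: total protein by sulforhodamine B absorbance as a cytotoxicity measure; measured one day after compound addition; fitted in both directions against DMSO so loss or gain of signal counts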
Method in brief: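 Co-culture of human umbilical vein endothelial cells and PBMC, read 24 h after dosing. Total protein by 0.1% SRB staining after 10% TCA fixation, absorbance at 560 nm; bidirectional fit against DMSO.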

[10] = read-out: Interleukin-1 alpha (IL1a), IL1A (gene 3552); test: BSK_LPS_IL1a: BioMAP Diversity Plus: LPS Assay for Interleukin-1 alpha (IL1a) Biomarker Activity (AID 2283080); settings: primary human HUVEC with PBMC; actives raise or lower the signal
Method in brief: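 Human umbilical vein endothelial cells co-cultured with PBMC and stimulated with LPS; IL-1a measured by ELISA 24 h after dosing. Bidirectional fitting against DMSO; cytotoxicity checked by SRB staining in parallel cultures.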

[11] = read-out: Macrophage colony-stimulating factor (MCSF), CSF1 (gene 1435); test: BSK_LPS_MCSF: BioMAP Diversity Plus: LPS Assay for Macrophage colony-stimulating factor (MCSF) Biomarker Activity (AID 2283083); settings: primary human HUVEC with PBMC; actives raise or lower the signal
Method in brief: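 HUVEC–PBMC co-culture, M-CSF measured by ELISA 24 h after chemical dosing. Fitted in both directions relative to DMSO as negative control; overt cytotoxicity assessed by SRB total-protein staining in parallel cultures.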

[12] = read-out: Tissue Factor, F3 (gene 2152); test: BSK_LPS_TissueFactor: BioMAP Diversity Plus: LPS Assay for Tissue Factor Biomarker Activity (AID 2283084); settings: primary human HUVEC with PBMC; actives raise or lower the signal
Method in brief: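 Human umbilical vein endothelial cells co-cultured with PBMC were dosed with compound. Cell-surface CD142 was measured by ELISA 24 h later. Activity was fitted bidirectionally against DMSO, with SRB total-protein staining in parallel cultures for cytotoxicity.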

[13] = read-out: Tumor necrosis factor (Homo sapiens) (UniProt P01375); test: BSK_LPS_TNFa: BioMAP Diversity Plus: LPS Assay for Tumour Necrosis Factor alpha (TNFa) Biomarker Activity (AID 2283085); settings: primary human HUVEC with PBMC; actives raise or lower the signal
Method in brief: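 Cells (umbilical vein endothelium plus peripheral blood mononuclear cells) were dosed with chemical, incubated 24 h, then TNFa was quantified by ELISA; values derive from bidirectional fitting with DMSO as baseline.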

[14] = read-out: Vascular cell adhesion molecule 1 (VCAM1), VCAM1 (gene 7412); test: BSK_LPS_VCAM1: BioMAP Diversity Plus: LPS Assay for Vascular cell adhesion molecule 1 (VCAM1) Biomarker Activity (AID 2283086); settings: primary human HUVEC with PBMC; actives raise or lower the signal
Method in brief: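 Cells are dosed in an LPS-stimulated endothelial/mononuclear co-culture and, after 24 h, VCAM-1 is quantified by ELISA. Activity in either direction is fitted relative to the DMSO negative control.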

CD38, CD38 (gene 952) = test: BSK_SAg_CD38: BioMAP Diversity Plus: SAg Assay for CD38 Biomarker Activity (AID 2283087); settings: primary human HUVEC with PBMC; actives raise or lower the signal
Method in brief: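 CD38 quantified by ELISA (fluorescence) in a superantigen-activated endothelial cell–PBMC co-culture at 24 h post-dose. Activity fitted in both directions relative to DMSO; parallel SRB and Alamar Blue cytotoxicity read-outs.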

CD40, CD40 (gene 958) [15] = test: BSK_SAg_CD40: BioMAP Diversity Plus: SAg Assay for CD40 Biomarker Activity (AID 2283088); settings: primary human HUVEC with PBMC; actives raise or lower the signal
Method in brief: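 HUVEC plus PBMC co-culture, superantigen-activated, with CD40 read by ELISA 24 h after dosing. Curves fitted in both directions against DMSO. Overt cytotoxicity checked by parallel SRB total-protein staining.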

CD69, CD69 (gene 969) = test: BSK_SAg_CD69: BioMAP Diversity Plus: SAg Assay for CD69 Biomarker Activity (AID 2283089); settings: primary human HUVEC with PBMC; actives raise or lower the signal
Method in brief: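 ELISA, fluorescence read-out: CD69 on human umbilical vein endothelial cell + PBMC co-culture, 24 h post-dosing. Gain or loss of signal fitted bidirectionally against DMSO baseline.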

[16] = BSK_LPS_PGE2: BioMAP Diversity Plus: LPS Assay for Prostaglandin E2 (PGE2) Biomarker Activity (AID 2283082); settings: primary human HUVEC with PBMC; actives raise or lower the signal
Method in brief: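 Compounds were added to the LPS co-culture of endothelium and PBMC, and PGE2 was measured by ELISA after 24 h. Responses in either direction were fitted with DMSO as baseline.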

[17] = read-out: Monocyte Chemoattractant Protein-1 (MCP1), CCL2 (gene 6347); test: BSK_SAg_MCP1: BioMAP Diversity Plus: SAg Assay for Monocyte Chemoattractant Protein-1 (MCP1) Biomarker Activity (AID 2283090); settings: primary human HUVEC with PBMC; actives raise or lower the signal
Method in brief: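 Values derive from bidirectional fitting of ELISA-measured MCP1 against DMSO controls. Readings were taken 24 h after dosing human vascular endothelial cells co-cultured with peripheral blood mononuclear cells under superantigen stimulation.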

Measured: outcome

E-selectin (Homo sapiens), sequence (P16581 whole entry, looked up): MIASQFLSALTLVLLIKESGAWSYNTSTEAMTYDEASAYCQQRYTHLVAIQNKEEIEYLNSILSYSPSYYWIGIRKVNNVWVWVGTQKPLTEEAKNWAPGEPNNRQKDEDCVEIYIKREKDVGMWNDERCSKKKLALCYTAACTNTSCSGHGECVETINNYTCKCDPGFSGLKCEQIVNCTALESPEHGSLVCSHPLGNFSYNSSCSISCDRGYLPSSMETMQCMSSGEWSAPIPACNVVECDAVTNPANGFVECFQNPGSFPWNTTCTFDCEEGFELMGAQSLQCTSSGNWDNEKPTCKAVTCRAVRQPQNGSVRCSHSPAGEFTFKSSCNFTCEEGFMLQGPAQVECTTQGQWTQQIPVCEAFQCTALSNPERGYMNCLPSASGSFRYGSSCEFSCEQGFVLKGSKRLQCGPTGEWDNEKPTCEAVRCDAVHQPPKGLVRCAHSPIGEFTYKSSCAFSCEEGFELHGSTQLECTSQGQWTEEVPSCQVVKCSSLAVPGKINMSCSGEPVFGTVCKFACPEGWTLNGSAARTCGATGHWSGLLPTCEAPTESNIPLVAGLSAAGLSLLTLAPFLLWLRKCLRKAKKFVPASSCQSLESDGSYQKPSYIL
Tumor necrosis factor (Homo sapiens), sequence (P01375 whole entry, looked up): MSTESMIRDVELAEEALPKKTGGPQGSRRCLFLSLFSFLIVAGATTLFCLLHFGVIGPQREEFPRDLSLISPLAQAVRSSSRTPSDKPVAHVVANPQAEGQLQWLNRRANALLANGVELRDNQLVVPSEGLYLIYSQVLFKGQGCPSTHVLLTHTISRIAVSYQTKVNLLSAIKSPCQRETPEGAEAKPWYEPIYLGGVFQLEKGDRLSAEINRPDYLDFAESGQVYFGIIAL

CCOP(=S)(OCC)SCS(=O)(=O)CC
inactive: [1] | [2] | [3] | [4] | [5] | CD40, CD40 (gene 958) [6] | [7] | [8] | [9] | [10] | [11] | [12] | [13] | [14] | CD38, CD38 (gene 952) | CD40, CD40 (gene 958) [15] | CD69, CD69 (gene 969)

OCC1CO1 (stereo not drawn)
inactive: [1] | [2] | [3] | [4] | [5] | CD40, CD40 (gene 958) [6] | [7] | [8] | [9] | [10] | [16] | [11] | [12] | [13] | [14] | CD38, CD38 (gene 952) | CD40, CD40 (gene 958) [15] | CD69, CD69 (gene 969)

CCCCc1ccccc1
inactive: [1] | [2] | [3] | [4] | [5] | CD40, CD40 (gene 958) [6] | [7] | [8] | [9] | [10] | [16] | [11] | [12] | [13] | CD38, CD38 (gene 952) | CD40, CD40 (gene 958) [15] | CD69, CD69 (gene 969) | [17]
